TNAP act DEA – activates human TNAP at intermediate phosphate acceptor concentration | AID 813 | P05186 | purified TNAP, CDP-star luminescence, 100 mM DEA, 30 min; active compounds read high; scale: 0 levamisole-inhibited, 1 vehicle-only enzyme | 64,000 tested, under 10 active | activation factor at 20 µM;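 active = activation factor of at least 2 at 20 µM, relative to controls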
PostGolgi yeast – growth inhibition of a yeast mutant, post-Golgi transport screen | post-Golgi transport phenotypic cell assay | inhibition, % at 10 µM | 98,000 compounds, 0.9% hits;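 also: yeast cells grown in 1536-well plates; yeast grown about 18 h at 30C before absorbance read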
DAT uptake mod – human DAT dopamine uptake with cocaine, either direction | 110,000 compounds, 1.3% hits | LLC-PK1 hDAT cells, [14C]-dopamine uptake with cocaine IC80; actives deviate in either direction | AID 449768 | Q01959 | B-score at 10 µM;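 active = Z score or B-score, a plate-position-corrected score, falls beyond the plate's 99.7% confidence bounds, in either direction; inactive = both scores lie inside the 99.7% bounds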;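 also: scored against the spread of the other compound wells on the same plate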
Cav3 T inh – human Cav3.2 channel inhibition, primary screen. B-score at 10 µM. O95180. Cav3.2-expressing cells, Fluo-4 calcium fluorescence FDSS; active compounds read low. 100,000 compounds, 4% hits. AID 449739;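 active = single-dose well whose peak fluorescence ratio is a statistical outlier from its plate by either plate-standardised score or position-corrected B-score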
PostGolgi ctrl – yeast control strain growth, post-Golgi counter-screen. efflux-deficient yeast background strain, growth absorbance A615, 16 h. inhibition, % at 10 µM. 98,000 compounds, 5% hits
Smad3 FoxH1 inh – Smad3 (human) transcription factor binding inhibition | AID 630 | P84022 | TR-FRET Smad3/Dy647-FoxH1 peptide binding, europium anti-His | 88,000 compounds, 0.29% hits | inhibition, % at 25 µM;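 active = compounds that reduce the energy-transfer binding signal between the protein and its labelled peptide by more than half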;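 also: 0% = Smad3 plus labelled peptide maximal FRET and 100% = peptide-only background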
* marks the source's active call; other numbers are inactive results; · = no result given; [ ] = remark or other dose. Rows were chosen to be rich in hits. Some 8.7% of all compounds tested hit in one or more screens of this group. Rule as the data show it, unless noted: active = inhibition above about 30%; inactive = the rest.

SMILES	TNAP act DEA	PostGolgi yeast	DAT uptake mod	Cav3 T inh	PostGolgi ctrl	Smad3 FoxH1 inh
CCCCNC(=O)C1c2ccccc2C(=O)N(c2ccc(OC)cc2)C1c1ccc(OC)cc1 (stereo not given)	·	-2	-7.8*	0.37	7	6
CCOC(=O)C(C(=O)NCc1cccc(OC)c1)c1ncc(C(F)(F)F)cc1Cl (stereo not given)	·	-5	0.65	-0.029	-1	·
O=C(CN1CCN(c2ccccn2)CC1)N(c1ccccc1)c1ccc2ccccc2c1	1	-9	0.75	-6.3*	66*	-16
CCC(Sc1nnnn1-c1ccccc1)C(=O)NC(C)c1ccccc1 (stereo not given)	1	2	-0.04	-4.9*	13	-9
COc1ccccc1NC(=O)N1c2ccc(F)cc2CCC1C (stereo not given)	0.9	-1	-2.3	-5.1*	18	0
O=C(CN1CCN(Cc2ccccc2)CC1)c1ccc(Br)cc1	0.9	5	·	·	-5	-4
Cc1cccc(-c2cc3nc(C)cc(NCCCn4ccnc4)n3n2)c1	·	-12	2.1	0.95	7	3
Cc1ccc2nc(NC(=O)CN(C)S(=O)(=O)c3ccc(Br)s3)sc2c1	0.9	21	-0.039	·	35*	-9
COc1ccc(O)c(C(=O)c2cc(C#N)c(=O)n(CC3CCCO3)c2)c1 (stereo not given)	·	-3	-0.11	0.037	17	-10
Cc1ccc(CSc2nc3ccccc3c(=O)n2Cc2ccco2)cc1	·	·	0.56	-4.6*	·	0
CCOC(=O)c1c(-c2cccs2)csc1NC(C)=O	·	·	0.21	-2.3	·	5
Cc1cc(C)nc(NC(=O)/C=C/c2ccc(Cl)cc2Cl)c1	·	12	·	·	57*	·
COc1nc(-c2ccncc2)nc2ccccc12	·	4	0.2	-1.2	10	-10
COC(=O)C(NC(=O)c1ccccc1)(Nc1nc(C)cs1)C(F)(F)F (stereo not given)	0.9	-9	-1.1	0.82	-1	3
Cn1nc(C(F)(F)F)c2cc(NC(=O)OCc3ccc(F)cc3)sc21	·	-4	0.45	-2.5	18	-1
O=C(c1cc2n(n1)C(C(F)(F)F)CC(c1ccco1)N2)N1CCc2ccccc2C1 (stereo not given)	1	1	0.89	-3.7*	26	4
CC(C)Sc1nc2c(c(=O)[nH]c(=O)n2C)n1Cc1ccc(Cl)cc1	0.9	3	-0.87	·	23	4
Cc1nc(N)c(C#N)c(-c2ccccc2)c1C	0.9	-1	-0.61	-0.25	31*	3
COc1ccc(CC(=O)Nc2oc(-c3ccccc3)c(-c3ccccc3)c2C#N)cc1OC	0.9	-8	0.37	-5.6*	-4	·
CC(C)(C)c1ccc(-c2nnc(SCCC#N)n2C2CCCC2)cc1	0.8	0	-1.9	-4.4*	48*	2
Cc1c(Cl)cccc1NC(=S)NCCC(c1ccccc1)c1ccccc1	·	·	-0.042	-6.9*	·	·
COC(=O)c1ccc(CSc2ncnc3c2oc2ccccc23)o1	1	-5	-0.94	-0.065	6	62*[fluorescence artefact?]
CCOc1ccc(-n2c(COc3ccccc3)nnc2SCC(N)=O)cc1	1	1	0.79	0.62	11	1
COCCn1nnnc1C(c1cccs1)N1CCN(c2cccc(C(F)(F)F)c2)CC1 (stereo not given)	·	4	0.29	-5.4*	25	-11
Cc1ccc(C2CC(=O)C=C(O)C2)cc1 (stereo not given)	·	-3	0.0062	0.77	-2	6
SMILES	TNAP act DEA	PostGolgi yeast	DAT uptake mod	Cav3 T inh	PostGolgi ctrl	Smad3 FoxH1 inh
CCCCCCOC(=O)C[N+](C)(C)CCOC1CC2CCC1(C)C2(C)C (stereo not given)	·	16	0.79	-0.8	37*	·
CC(=O)c1ccc(N2CCCC2)c(F)c1	0.9	-4	-0.68	-0.42	9	8
CC(C)c1ccc(NC(=O)C(c2ccc3c(c2)OCO3)N2CCCCC2)cc1 (stereo not given)	·	-5	0.018	-2.5	3	-6
Cc1cccc(-n2c(N)cc(=O)[nH]c2=S)c1C	0.9	7	-0.81	0.45	20	-4
COC(=O)CCCC(=O)O	·	·	·	·	·	-12
O=C(NCCc1ccc(Cl)cc1)C1CCN(S(=O)(=O)c2cccs2)CC1	·	-12	0.66	-6.7*	4	·
c1ccc(-c2nc3nc4ccccc4nc3n2Cc2ccco2)cc1	0.8	-10	-1.7	-2.3	32*	8
Cc1nc2sc(C(c3ccco3)N3CCN(C(c4ccccc4)c4ccccc4)CC3)c(O)n2n1 (stereo not given)	1	·	0.92	-5.4*	·	2
Cc1ccc(-n2nc(-c3cccs3)cc2C(=O)NCC2CCCO2)c(C)c1 (stereo not given)	1	0	0.84	-4.4*	5	5
O=C(CSc1nc2sc3c(c2c(=O)n1Cc1ccco1)CCC3)N1CCc2ccccc21	0.9	·	·	·	·	-43
NC(=O)CC(NC(=O)c1ccccc1)c1ccc(NCc2ccc(F)cc2)c([N+](=O)[O-])c1 (stereo not given)	·	·	0.6	-0.15	·	·
Cc1ccc(S(=O)(=O)NC(=O)NCc2ccc3c(c2)OCO3)cc1	1	-5	0.73	-1.4	20	·
CN(Cc1ccccc1)c1nc2c(c(=O)[nH]c(=O)n2C)n1Cc1ccccc1	0.9	14	0.024	-0.4	15	13
CCc1cccc(CC)c1-n1c(SCn2nnc3ccccc3c2=O)nnc1-c1cccnc1	·	-1	0.19	-5.3*	8	·
Cn1c(N)c(C#N)c2c(c1=S)COC(C)(C)C2	·	-12	·	·	0	-4
CC(=O)N1CN(Cc2ccccn2)Cc2c1sc1c2CCCC1	1	2	0.037	0.44	36*	4
CCOc1ccc(C(=O)NCc2ccco2)cc1	1	-7	0.78	-0.0055	2	-11
O=C(/C=C/c1ccccc1)NC(=S)NNC(=O)Cc1cccs1	·	·	0.86	-4.1*	·	-24
CCCCCn1c(N2CCN(Cc3ccccc3)CC2)nc2c1c(=O)[nH]c(=O)n2C	0.8	1	3*	-0.056	14	-3
O=C(N/N=C/c1c[nH]c2ccc(Br)cc12)c1ccn(Cc2ccc(Cl)cc2)n1	·	3	·	·	57*	·
Cc1cc(C)n(CC(=O)NC2CCCCC2)n1	0.9	2	-1.4	1.2	-4	-2
CCOC(=O)c1oc2ccc(S(=O)(=O)n3nc(-c4ccc(C)cc4)cc3N)cc2c1C	·	10	0.25	0.44	32*	0
C/C(CCc1ccc2c(c1)OCO2)=N\N=C(/N)SC1CC(=O)N(c2ccccc2F)C1=O (stereo not given)	·	3	-0.02	-5.9*	-1	·
